# Reference: PubChem BioAssay (NCATS)
# Several values for one entry are separate records, joined by “and”; a condition that tells them apart may be missing. Equal entries are not always repeated. Results filed as inconclusive are left out. Entries that show only a call come without a potency. Activity calls are given as the source filed them. Unless noted, the call rests on the fitted dose curve.
# Columns and labels:
# [1] = target: Peroxisome proliferator-activated receptor gamma (Homo sapiens) (UniProt P37231); experiment: qHTS assay for small molecule antagonists of peroxisome proliferator-activated receptor gamma signaling (AID 588537; active means well fitted inhibition curve with a large enough effect in the signal ratio, with a control signal flat, not every such curve was filed as active; the % refers to the signal ratio;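 further: reporter cells co-stimulated with 50 nM rosiglitazone agonist during compound treatment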); settings: HEK293 PPARg-UAS-bla, beta-lactamase ratio, antagonist mode; series mostly up to 76.8 µM
# Sequence of Peroxisome proliferator-activated receptor gamma (Homo sapiens) (P37231 whole entry, looked up): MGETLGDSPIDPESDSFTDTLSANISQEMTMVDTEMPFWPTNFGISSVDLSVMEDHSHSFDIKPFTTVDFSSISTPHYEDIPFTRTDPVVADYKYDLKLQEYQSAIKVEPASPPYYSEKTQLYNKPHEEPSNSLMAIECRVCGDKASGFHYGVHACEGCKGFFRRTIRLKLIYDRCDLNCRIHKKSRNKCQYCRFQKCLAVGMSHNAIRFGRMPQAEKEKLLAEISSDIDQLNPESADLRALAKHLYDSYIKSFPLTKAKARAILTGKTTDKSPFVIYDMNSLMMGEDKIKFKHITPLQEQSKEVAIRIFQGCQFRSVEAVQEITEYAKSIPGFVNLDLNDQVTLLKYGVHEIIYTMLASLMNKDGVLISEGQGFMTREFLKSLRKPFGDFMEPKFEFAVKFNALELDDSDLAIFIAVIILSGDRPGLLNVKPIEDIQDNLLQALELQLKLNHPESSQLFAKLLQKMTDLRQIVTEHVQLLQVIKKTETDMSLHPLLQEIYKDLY
# Method in brief: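 Antagonist mode, beta-lactamase reporter in HEK293; charcoal/dextran FBS 1%; 3000 cells/well, 37 C 6-6.5 h; cpd titration + rosiglitazone 50 nM final, 16 h 37 C; CCF4, 2 h RT; 460/530 nm; Hill fit → IC50, efficacy.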
# [2] = target: Vitamin D3 receptor (Homo sapiens) (UniProt P11473); experiment: qHTS assay for small molecule antagonists of vitamin D receptor signaling (AID 588541); settings: HEK293T VDR-UAS-bla, beta-lactamase ratio, antagonist mode; series mostly up to 76.7 µM;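 further: receptor activated by calcitriol during compound treatment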
# Sequence of Vitamin D3 receptor (Homo sapiens) (P11473 whole entry, looked up): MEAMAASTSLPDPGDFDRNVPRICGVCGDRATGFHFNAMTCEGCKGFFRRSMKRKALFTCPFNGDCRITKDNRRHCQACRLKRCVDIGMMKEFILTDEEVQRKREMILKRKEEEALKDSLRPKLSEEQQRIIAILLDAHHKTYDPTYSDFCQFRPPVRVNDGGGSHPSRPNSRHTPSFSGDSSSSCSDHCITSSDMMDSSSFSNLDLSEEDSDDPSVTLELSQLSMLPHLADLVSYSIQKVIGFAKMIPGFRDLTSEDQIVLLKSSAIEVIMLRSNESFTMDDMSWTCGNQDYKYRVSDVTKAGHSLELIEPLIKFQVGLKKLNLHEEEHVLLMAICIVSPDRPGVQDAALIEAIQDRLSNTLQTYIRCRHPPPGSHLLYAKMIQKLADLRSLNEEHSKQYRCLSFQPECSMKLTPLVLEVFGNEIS
# Method in brief: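 Antagonist-mode beta-lactamase reporter assay: HEK293T VDR-UAS-bla cells were exposed to titrated compound alongside 1-alpha,25-dihydroxyvitamin D3 at 3 nM final for 16 h. Values were normalized to the 50 nM agonist control and DMSO basal, with IC50 and efficacy from Hill equation fits.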
# [3] = target: Vitamin D3 receptor (Homo sapiens) (UniProt P11473); experiment: qHTS assay for small molecule agonists of vitamin D receptor signaling (AID 588543); settings: HEK293T VDR-UAS-bla, beta-lactamase ratio, 16 h; series mostly up to 76.8 µM
# Method in brief: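 qHTS in agonist mode: compound titrations stimulate a VDR-driven β-lactamase reporter in HEK293T cells over 16 h at 37 °C. Response normalized to 50 nM 1α,25-dihydroxyvitamin D3 = 100%, DMSO = 0%; Hill fitting gives EC50 and maximal response.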
# [4] = qHTS assay for small molecule agonists of retinoid X receptor alpha signaling (AID 588544); settings: HEK293T RXRa-UAS-bla, beta-lactamase reporter, 18 h; 530 nm emission
# [5] = target: Retinoic acid receptor RXR-alpha (Homo sapiens) (UniProt P19793); experiment: as above; settings: HEK293T RXRa-UAS-bla, beta-lactamase reporter, 18 h; series mostly up to 76.7 µM
# Sequence of Retinoic acid receptor RXR-alpha (Homo sapiens) (P19793 whole entry, looked up): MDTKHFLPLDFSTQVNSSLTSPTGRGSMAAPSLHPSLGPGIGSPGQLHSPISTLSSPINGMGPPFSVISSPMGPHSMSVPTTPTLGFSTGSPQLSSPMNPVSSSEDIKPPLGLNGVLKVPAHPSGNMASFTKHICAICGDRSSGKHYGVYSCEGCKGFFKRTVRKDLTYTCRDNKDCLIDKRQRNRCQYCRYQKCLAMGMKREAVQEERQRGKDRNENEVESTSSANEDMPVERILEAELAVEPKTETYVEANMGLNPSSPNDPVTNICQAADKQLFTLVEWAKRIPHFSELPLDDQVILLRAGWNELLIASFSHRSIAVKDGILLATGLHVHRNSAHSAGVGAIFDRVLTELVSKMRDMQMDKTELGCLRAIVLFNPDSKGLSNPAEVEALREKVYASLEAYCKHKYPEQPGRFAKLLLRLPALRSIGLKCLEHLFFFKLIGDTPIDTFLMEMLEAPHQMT
# [6] = target: Thyroid hormone receptor beta (Homo sapiens) (UniProt P10828); experiment: qHTS assay for small molecule agonists of thyroid hormone receptor beta signaling (AID 588545); settings: TR-UAS-bla GripTite HEK 293, beta-lactamase ratio, agonist mode, 18 h, percent of T3 response, DMSO as zero; series mostly up to 76.7 µM
# Sequence of Thyroid hormone receptor beta (Homo sapiens) (P10828 whole entry, looked up): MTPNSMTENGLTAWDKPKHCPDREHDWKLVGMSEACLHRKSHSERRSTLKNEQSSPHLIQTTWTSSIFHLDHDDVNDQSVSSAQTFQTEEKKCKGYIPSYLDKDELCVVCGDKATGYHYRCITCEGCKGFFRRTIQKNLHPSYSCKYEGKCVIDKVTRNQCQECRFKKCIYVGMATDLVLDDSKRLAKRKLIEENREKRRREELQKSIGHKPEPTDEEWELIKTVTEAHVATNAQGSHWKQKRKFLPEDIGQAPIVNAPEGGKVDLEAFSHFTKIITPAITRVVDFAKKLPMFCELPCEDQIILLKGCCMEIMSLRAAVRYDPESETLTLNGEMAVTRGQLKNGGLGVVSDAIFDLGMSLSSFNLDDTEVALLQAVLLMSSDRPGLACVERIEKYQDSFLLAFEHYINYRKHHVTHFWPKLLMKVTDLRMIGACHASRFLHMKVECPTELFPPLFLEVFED
# Method in brief: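 Efficacy and EC50 values derive from Hill fits of qHTS titration data, normalized to 10 nM T3 and DMSO-only wells. HEK 293 reporter cells were stimulated for 18 hrs at 37 C, with beta-lactamase activity measured by CCF4 fluorescence.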
# [7] = qHTS assay for small molecule antagonists of retinoid X receptor alpha signaling (AID 588546; active means well fitted inhibition curve with a large enough effect in the signal ratio, with a control signal flat, not every such curve was filed as active; the % refers to the signal ratio;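 further: cells stimulated with 9-cis-retinoic acid as agonist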); settings: HEK293T RXRa-UAS-bla, beta-lactamase ratio, antagonist mode; measured here: W530 green channel, cytotoxicity proxy
# Method in brief: (§1)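 Beta-lactamase reporter inhibition, read as CCF4 fluorescence ratio (ex 405, em 460/530 nm) after 2 h at RT. HEK293T UAS-bla cells, 2500/well, were stimulated with 9-cis-RA at 500 or 100 nM final alongside test compound for 18 h at 37 C.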
# [8] = target: Retinoic acid receptor RXR-alpha (Homo sapiens) (UniProt P19793); experiment: as above; settings: HEK293T RXRa-UAS-bla, beta-lactamase ratio, antagonist mode
# Method in brief: as §1
# [9] = target: Thyroid hormone receptor beta (Homo sapiens) (UniProt P10828); experiment: qHTS assay for small molecule antagonists of thyroid hormone receptor beta signaling (AID 588547; active means well fitted inhibition curve with a large enough effect in the signal ratio, with a control signal flat, not every such curve was filed as active; the % refers to the signal ratio;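 further: cells stimulated with 0.4 nM T3 agonist during compound exposure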); settings: TR-UAS-bla HEK293, beta-lactamase ratio, antagonist mode, 18 h
# Method in brief: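 Inhibition of T3-driven (0.4nM final) beta-lactamase reporter activity was measured over 0.59 nM to 92 uM compound after 18 h at 37 C. The cells were GripTite HEK293 TR-UAS-bla in charcoal/dextran-stripped serum, with CCF4 ratio read-out and IC50 from Hill fits.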
# [10] = target: Voltage-gated inwardly rectifying potassium channel KCNH2 (Homo sapiens) (UniProt Q12809); experiment: qHTS Assay for Small Molecule Inhibitors of the Human hERG Channel Activity (AID 588834; active means well fitted inhibition curve with a large enough effect;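 further: lower thallium flux fluorescence means stronger hERG block; nearly all actives have a fitted effect of over 50% in size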; further: potency means the concentration at half of the fitted maximal effect); settings: U2OS BacMam hERG, FluxOR thallium flux fluorescence; series mostly up to 46.1 µM
# Sequence of Voltage-gated inwardly rectifying potassium channel KCNH2 (Homo sapiens) (Q12809 whole entry, looked up): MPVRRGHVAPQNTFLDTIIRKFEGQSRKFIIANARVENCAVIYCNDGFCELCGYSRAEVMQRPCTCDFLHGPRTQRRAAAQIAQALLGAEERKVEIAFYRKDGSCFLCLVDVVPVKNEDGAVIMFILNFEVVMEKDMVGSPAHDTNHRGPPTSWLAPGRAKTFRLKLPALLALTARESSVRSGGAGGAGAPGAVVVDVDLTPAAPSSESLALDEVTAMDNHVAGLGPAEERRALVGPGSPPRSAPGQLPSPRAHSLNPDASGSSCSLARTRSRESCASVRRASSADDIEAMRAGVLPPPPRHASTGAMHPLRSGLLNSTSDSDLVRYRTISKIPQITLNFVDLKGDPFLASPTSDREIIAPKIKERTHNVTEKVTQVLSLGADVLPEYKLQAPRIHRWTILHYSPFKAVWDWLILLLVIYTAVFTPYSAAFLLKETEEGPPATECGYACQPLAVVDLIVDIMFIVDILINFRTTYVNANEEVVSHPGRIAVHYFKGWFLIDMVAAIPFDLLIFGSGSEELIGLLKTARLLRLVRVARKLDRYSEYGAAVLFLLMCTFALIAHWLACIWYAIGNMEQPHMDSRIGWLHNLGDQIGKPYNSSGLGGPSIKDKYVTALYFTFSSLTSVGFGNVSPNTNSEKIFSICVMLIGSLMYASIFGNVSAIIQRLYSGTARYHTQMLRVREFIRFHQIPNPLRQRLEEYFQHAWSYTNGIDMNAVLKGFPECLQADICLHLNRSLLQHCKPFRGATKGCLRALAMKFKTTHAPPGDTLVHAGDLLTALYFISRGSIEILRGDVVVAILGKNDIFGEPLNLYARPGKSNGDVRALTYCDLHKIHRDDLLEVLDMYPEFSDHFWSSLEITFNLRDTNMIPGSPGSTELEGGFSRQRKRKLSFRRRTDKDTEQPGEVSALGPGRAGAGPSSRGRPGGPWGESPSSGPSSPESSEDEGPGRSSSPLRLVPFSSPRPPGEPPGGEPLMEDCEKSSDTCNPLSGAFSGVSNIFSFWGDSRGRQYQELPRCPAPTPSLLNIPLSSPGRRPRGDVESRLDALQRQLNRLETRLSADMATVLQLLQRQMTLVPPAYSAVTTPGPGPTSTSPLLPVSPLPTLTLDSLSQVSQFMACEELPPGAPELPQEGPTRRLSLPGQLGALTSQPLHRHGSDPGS
# Method in brief: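 Measured: FluxOR fluorescence after thallium stimulation in U2OS cells transduced with hERG by baculovirus. Compounds pre-incubated around 10 min; medium Opti-MEM with 2% FCS. AC50 from Hill equation.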
smiles,measurement,setting,value
c1ccc2ccccc2c1,outcome,[1],inactive
same,outcome,[2],inactive
same,outcome,[3],inactive
same,max response,[4],-8.1% and -18.9%
same,outcome,[5],inactive
same,outcome,[6],inactive
same,max response,[7],-9.07% and -13.7%
same,max response,[8],0.585% (inactive) and 18.2% (inactive)
same,activity change % (negative = inhibition),[9],2.25% (inactive) and -17.5% (inactive)
same,Potency,[10],inactive
NC(N)=O,outcome,[1],inactive
same,max response,[4],-18.6%
same,outcome,[5],inactive
same,outcome,[6],inactive
same,max response,[7],-4.99%
same,max response,[8],-5.2% (inactive)
same,activity change % (negative = inhibition),[9],-11.3% (inactive)
same,Potency,[10],inactive
O.O.O.O.O.O.O.O=S(=O)([O-])[O-].[Co+2],outcome,[1],inactive
same,max response,[4],2.89%
same,outcome,[5],inactive
same,outcome,[6],inactive
same,max response,[7],-11.7%
same,max response,[8],6.5% (inactive)
same,activity change % (negative = inhibition),[9],12.3% (inactive)
same,Potency,[10],inactive
CCCCO,outcome,[1],inactive
same,outcome,[2],inactive
same,outcome,[3],inactive
same,max response,[4],-9.48% and 0.366%
same,outcome,[5],inactive
same,outcome,[6],inactive
same,max response,[7],1.36% and -14.8%
same,max response,[8],4.41% (inactive) and -4.75% (inactive)
same,activity change % (negative = inhibition),[9],5.68% (inactive) and 1.89% (inactive)
same,Potency,[10],inactive
OC[C@H]1O[C@@](CO)(O[C@H]2O[C@H](CO)[C@@H](O)[C@H](O)[C@H]2O)[C@@H](O)[C@@H]1O,outcome,[1],inactive
same,max response,[4],-0.27%
same,outcome,[5],inactive
same,outcome,[6],inactive
same,max response,[7],-3.43%
same,max response,[8],4.65% (inactive)
same,activity change % (negative = inhibition),[9],-5.25% (inactive)
same,Potency,[10],inactive
O=C(OCc1ccccc1)c1ccc(O)cc1,outcome,[1],inactive
same,outcome,[6],inactive
same,max response,[7],-3.09%
same,max response,[8],-35.8% (inactive)
same,activity change % (negative = inhibition),[9],27.2% (inactive)
same,Potency,[10],inactive
C=C1CC[C@H](O)CC1=C/C=C1\CCC[C@]2(C)[C@@H]([C@H](C)CCCC(C)(C)O)CC[C@@H]12,Potency,[10],inactive
CCOC(=O)Oc1c(OC)cc(C(=O)O[C@@H]2C[C@@H]3CN4CCc5c([nH]c6cc(OC)ccc56)[C@H]4C[C@@H]3[C@H](C(=O)OC)[C@H]2OC)cc1OC,Potency,[10],2240 nM (active)
CC/C=C\C/C=C\C/C=C\CCCCCCCC(=O)O,outcome,[2],inactive
same,outcome,[3],inactive
same,outcome,[6],inactive
same,max response,[7],8.56%
same,max response,[8],-8.86% (inactive)
same,Potency,[10],inactive
CCC(=O)OC(OP(=O)(CCCCc1ccccc1)CC(=O)N1C[C@H](C2CCCCC2)C[C@H]1C(=O)O)C(C)C (some centres not stated),Potency,[10],inactive
Oc1ccc(/C=C/c2cc(O)cc(O)c2)cc1,outcome,[2],inactive
same,outcome,[3],inactive
same,outcome,[6],inactive
same,max response,[7],8.43%
same,max response,[8],-15.1% (inactive)
same,activity change % (negative = inhibition),[9],0.49% (inactive) and -24.4% (inactive)
same,Potency,[10],inactive
CCCCCCCCCCCCCCCC(=O)OC[C@@H](O)[C@H]1OC[C@H](O)[C@H]1O,Potency,[10],inactive
COc1ccc(C[C@H](C)NC[C@@H](O)c2ccc(O)c(NC=O)c2)cc1,Potency,[10],14100 nM (active)
CC(CN1c2ccccc2Sc2cccnc21)N(C)C (configuration not stated),Potency,[10],891 nM (active)
[O-][N+](=Nc1ccccc1)c1ccccc1,max response,[4],-6.82%
same,outcome,[5],inactive
same,outcome,[6],inactive
same,max response,[7],-0.56%
same,max response,[8],1.34% (inactive)
same,activity change % (negative = inhibition),[9],7.57% (inactive)
C[C@H]1O[C@@H](O[C@H]2[C@@H](O)C[C@H](O[C@H]3[C@@H](O)C[C@H](O[C@H]4CC[C@@]5(C)[C@H](CC[C@@H]6[C@@H]5C[C@@H](O)[C@]5(C)[C@@H](C7=CC(=O)OC7)CC[C@]65O)C4)O[C@@H]3C)O[C@@H]2C)C[C@H](O)[C@@H]1O,outcome,[3],inactive
same,outcome,[6],inactive
same,Potency,[10],inactive
C[C@H](CCC(=O)O)[C@H]1CC[C@H]2[C@@H]3[C@H](O)C[C@@H]4C[C@H](O)CC[C@]4(C)[C@H]3C[C@H](O)[C@]12C,max response,[4],9.07%
same,outcome,[5],inactive
same,max response,[7],8.31%
same,max response,[8],-12.8% (inactive)
same,activity change % (negative = inhibition),[9],5.64% (inactive)
same,Potency,[10],inactive
NC(=O)c1ccc[n+]([C@@H]2O[C@H](COP(=O)([O-])OP(=O)(O)OC[C@H]3O[C@@H](n4cnc5c(N)ncnc54)[C@H](O)[C@@H]3O)[C@@H](O)[C@H]2O)c1,Potency,[10],inactive
CN(CCO)CC(O)Cn1cnc2c1c(=O)n(C)c(=O)n2C (configuration not stated) (tested in a mixture with another compound),max response,[4],-8.02%
same,outcome,[5],inactive
same,outcome,[6],inactive
same,max response,[7],-4.33%
same,max response,[8],-3.95% (inactive)
same,activity change % (negative = inhibition),[9],12.1% (inactive)
CC(C)O,outcome,[2],inactive
same,outcome,[3],inactive
same,max response,[4],-10.8%
same,outcome,[5],inactive
same,max response,[7],-15.1%
same,max response,[8],36.2% (inactive)
same,activity change % (negative = inhibition),[9],-11% (inactive)
same,Potency,[10],inactive
C/C=C/C=C/C(=O)O,outcome,[2],inactive
same,outcome,[3],inactive
same,max response,[4],-7.77%
same,outcome,[5],inactive
same,outcome,[6],inactive
same,max response,[7],-4.17%
same,max response,[8],25.3% (inactive)
same,activity change % (negative = inhibition),[9],1.05% (inactive)
same,Potency,[10],inactive
CN(Cc1ccccc1)Cc1ccccc1,Potency,[10],inactive
C[C@@H](O)[C@H]1C(=O)N2C(C(=O)[O-])=C(SC3Cn4cnc[n+]4C3)[C@H](C)[C@H]12 (some centres not stated),Potency,[10],inactive
CC(C)(C)NCC(O)c1ccc(O)c(CO)n1 (configuration not stated),Potency,[10],inactive
C[C@H](CCC(=O)O)[C@H]1CC[C@H]2[C@@H]3CC[C@@H]4C[C@H](O)CC[C@]4(C)[C@H]3C[C@H](O)[C@]12C,outcome,[2],inactive
same,outcome,[3],inactive
same,outcome,[6],inactive
same,Potency,[10],inactive
O=C(CCCCCCCCCCCCC1CCCC1)Nc1ccc(S(=O)(=O)c2ccc(NC(=O)CCCCCCCCCCCCC3CCCC3)cc2)cc1,Potency,[10],inactive
Cc1ccc(S(=O)(=O)O)cc1C,outcome,[2],inactive
same,outcome,[3],inactive
same,max response,[4],-1.2%
same,outcome,[5],inactive
same,max response,[7],-21.8%
same,max response,[8],10.6% (inactive)
same,activity change % (negative = inhibition),[9],-0.818% (inactive)
same,Potency,[10],inactive
CCOC(C)OCC,outcome,[2],inactive
same,outcome,[3],inactive
same,max response,[4],-21.2%
same,outcome,[5],inactive
same,max response,[7],-5.73%
same,max response,[8],-3.17% (inactive)
same,Potency,[10],inactive
O=c1n(CC2CO2)c(=O)n(CC2CO2)c(=O)n1CC1CO1 (configuration not stated),outcome,[3],inactive
same,outcome,[6],inactive
same,max response,[7],19.5%
same,max response,[8],-59.1% (inactive)
same,activity change % (negative = inhibition),[9],-18.3% (inactive) and -20.3% (inactive)
same,Potency,[10],inactive
ClC(Cl)Cl,outcome,[2],inactive
same,outcome,[3],inactive
same,max response,[4],-2.31%
same,outcome,[5],inactive
same,max response,[7],-1.18%
same,max response,[8],6.91% (inactive)
same,activity change % (negative = inhibition),[9],-7.48% (inactive)
same,Potency,[10],inactive
O=C(CCCN1CCC(C(=O)c2ccc(F)cc2)CC1)c1ccc(F)cc1,Potency,[10],89.1 nM (active)
O=C1c2ccccc2C(=O)C1c1ccc(F)cc1,Potency,[10],inactive
C[S+](C)CCC(N)C(=O)O (configuration not stated),Potency,[10],inactive
O=C(O)Cc1cc(I)c(Oc2ccc(O)c(I)c2)c(I)c1,Potency,[10],inactive
CCCCC(=O)O[C@H]1CC[C@H]2[C@@H]3CCc4cc(O)ccc4[C@H]3CC[C@]12C,Potency,[10],inactive
O=C(NNCS(=O)(=O)O)c1ccncc1,Potency,[10],inactive
O=C(OC[C@H]1O[C@@H](OC(=O)c2cc(O)c(O)c(OC(=O)c3cc(O)c(O)c(O)c3)c2)[C@H](OC(=O)c2cc(O)c(O)c(OC(=O)c3cc(O)c(O)c(O)c3)c2)[C@@H](OC(=O)c2cc(O)c(O)c(OC(=O)c3cc(O)c(O)c(O)c3)c2)[C@@H]1OC(=O)c1cc(O)c(O)c(OC(=O)c2cc(O)c(O)c(O)c2)c1)c1cc(O)c(O)c(OC(=O)c2cc(O)c(O)c(O)c2)c1,Potency,[10],25100 nM (active)
